Screening results: PubChem BioAssay, NMMLSC
Anthrax LF inh2: Bacillus anthracis LF protease inhibitors, primary screen, biochemical, multiplex microsphere, MLPCN library; Lethal factor (Bacillus anthracis), P15917; multiplex microsphere protease cleavage assay; inhibition, % at 10 µM; 0.12% of 360,000 active
BoNT F protease: BoNT/F light chain protease inhibitors, primary screen, biochemical, flow cytometry, MLPCN library; 0.22% of 360,000 active; Multiplex microsphere protease cleavage assay; inhibition, % at 10 µM; in the data active = inhibition above about 35%, passing the limit was not always enough; inconclusive = no clear call, values can overlap the other calls
BoNT A protease: BoNT/A light chain protease inhibitors, primary screen, biochemical, flow cytometry, MLPCN library. Botulinum neurotoxin type A light chain protease (Clostridium botulinum A str. ATCC 3502). multiplex microsphere protease substrate cleavage. inhibition, % at 10 µM. 0.17% of 360,000 active
Bead autofluor: compound fluorescence in toxin protease inhibitor counterscreen | compound autofluorescence counterscreen, microsphere flow cytometry; hits give high values | fluorescence intensity (test concentration not listed) | 3.1% of 360,000 active | AID 624483; in the data active = fluorescence intensity above about 16000; inconclusive = no clear call, values can overlap the other calls
BoNTA LC inh 1: BoNT/A light chain protease inhibitors, confirmation, biochemical, flow cytometry, cherry pick 1; shares compounds with BoNT F protease; multiplex microsphere protease assay; inhibition, % at 10 µM; 3% of 720 active; in the data active = inhibition above about 32%
BoNTF LC inh 1: BoNT/F light chain protease inhibitors, confirmation, biochemical, flow cytometry, cherry pick 1. shares compounds with BoNT F protease. multiplex microsphere protease cleavage assay. inhibition, % at 10 µM. 720 tested, under 10 active. AID 602140, 2011; call rule not given here
LF protease CP1: Bacillus anthracis LF protease inhibitors, confirmation, biochemical, multiplex microsphere, cherry pick 1. 720 tested, under 10 active. shares compounds with BoNT F protease. inhibition, % at 10 µM. multiplex microsphere protease cleavage assay; call rule not given here
Large screens that a line does not name were inactive (follow-up assays come after a bar, where shown). Sampled rows, rich in hits. Any-hit rate of the full collection: about 3.5%. Cut-off read from the data, not from the text of the source, unless noted: active = inhibition above about 30%; inconclusive = no clear call, values can overlap the other calls; inactive = below that.

CCOC(=O)N1CCN(C(=O)COC(=O)c2ccccc2NCCO)CC1	Bead autofluor inconclusive
COc1ccc(-n2nc(C(=O)NCC(=O)Nc3cccc(Cl)c3)c3ccccc3c2=O)cc1OC	BoNT F protease 51.2 | BoNTA LC inh 1 inactive | BoNTF LC inh 1 inactive | LF protease CP1 inactive
CCOC(=O)CCCCC(=O)c1[nH]c(=O)[nH]c1CSc1nc2ccccc2[nH]1	BoNT F protease 36.5 | BoNTA LC inh 1 inactive | BoNTF LC inh 1 inactive | LF protease CP1 inactive
Cc1ccc2cc(C(c3nnnn3C(C)(C)C)N3CCCCCC3)c(=O)[nH]c2c1 (stereo not drawn)	none | BoNTA LC inh 1 inactive | BoNTF LC inh 1 inactive | LF protease CP1 inactive
CCOc1ccc(NC(=O)C2CCN(C(=O)NC3CCCCC3)CC2)cc1	none
COc1cccc(CNC(=O)C(CC(C)C)NC(=O)c2ccccc2C)c1 (stereo not drawn)	none
CCC(C)(C)n1nnnc1C(c1cc2cc(C)ccc2[nH]c1=O)N1CCCC1 (stereo not drawn)	BoNT A protease inconclusive, Bead autofluor 21937 | BoNTA LC inh 1 inactive | BoNTF LC inh 1 inactive | LF protease CP1 inactive
O=C(COc1ccccc1)NCc1n[nH]c(=S)n1-c1ccccc1	BoNT F protease 46.6 | BoNTA LC inh 1 inactive | BoNTF LC inh 1 inactive | LF protease CP1 inactive
Cc1cc(-c2c(C(=O)N3CCOCC3)c(C)nn2-c2ccccc2)no1	Anthrax LF inh2 34.5, BoNT F protease inconclusive | BoNTA LC inh 1 inactive | BoNTF LC inh 1 inactive | LF protease CP1 inactive
Cc1ccc(-c2nnc(-c3cccnc3)o2)cc1	BoNT F protease 55.8 | BoNTA LC inh 1 inactive | BoNTF LC inh 1 inactive | LF protease CP1 inactive
COc1cc(SC)ccc1C(=O)NCCN1CCOCC1	Anthrax LF inh2 37.1, BoNT F protease inconclusive | BoNTA LC inh 1 inactive | BoNTF LC inh 1 inactive | LF protease CP1 inactive
CC(C)CNS(=O)(=O)c1ccc(CCC(=O)NC2CCCCC2)cc1	Anthrax LF inh2 58.9 | BoNTA LC inh 1 inactive | BoNTF LC inh 1 inactive | LF protease CP1 inactive
COc1cccc(C(=O)NCc2ccc3c(c2)OCO3)c1	BoNT F protease 35.9 | BoNTA LC inh 1 inactive | BoNTF LC inh 1 inactive | LF protease CP1 inactive
COC(=O)[C@@H](Cc1c[nH]c2ccccc12)NC(=O)CCC(=O)c1ccc(Br)cc1	none
COc1ccccc1N1N=C(c2ccc([N+](=O)[O-])cc2)CC1c1ccccc1 (stereo not drawn)	BoNT A protease 38.5, Bead autofluor 16503 | BoNTA LC inh 1 48.4 | BoNTF LC inh 1 inactive | LF protease CP1 inactive
COc1ccc(Cl)cc1C(=O)NC(C)C	none
CCCc1nc2oc3c(NCc4ccccn4)ncnc3c2c2c1COC(C)(C)C2	none
COc1ccc2cc(C(c3nnnn3CCc3ccccc3)N3CCC(O)CC3)c(=O)[nH]c2c1 (stereo not drawn)	BoNT F protease active, BoNT A protease 30.5, Bead autofluor 38811 | BoNTA LC inh 1 inactive | BoNTF LC inh 1 inactive | LF protease CP1 inactive
COc1ccc(CC(=O)NCc2ccc3c(c2)cc(C)n3C)cc1	BoNT A protease 91.3 | BoNTA LC inh 1 inactive | BoNTF LC inh 1 inactive | LF protease CP1 inactive
CC(Oc1ccc(F)cc1)C(O)CCN(C)C (stereo not drawn)	none
CCOC(=O)Cn1c(=O)oc2cc(S(=O)(=O)NCCC(C)C)ccc21	none
Cc1occc1C(=O)Nc1cccc(Cl)c1Cl	none
COc1ccc(S(=O)(=O)N2CCN(C)CC2)cc1	BoNT F protease 73.9 | BoNTA LC inh 1 inactive | BoNTF LC inh 1 inactive | LF protease CP1 inactive
CC1(C)CC(=O)C/C(=N/NC(=O)COc2ccc3ccccc3c2Br)C1	none
COc1ccccc1CN(C(=O)CNC(=O)c1ccco1)C(C(=O)NCC1CCCO1)c1ccccc1 (stereo not drawn)	none
O=C(Nc1ccc([N+](=O)[O-])cc1)c1cc2ccccc2nc1Cl	none
CCOC(=O)CCCCC(=O)c1[nH]c(=O)[nH]c1CN1CCOCC1	BoNT F protease 58.8 | BoNTA LC inh 1 inactive | BoNTF LC inh 1 inactive | LF protease CP1 inactive
CN1CCN(CC(=O)Nc2nnc(-c3cccs3)s2)CC1	BoNT F protease 36.2 | BoNTA LC inh 1 inactive | BoNTF LC inh 1 inactive | LF protease CP1 inactive
COc1ccc(S(=O)(=O)N2CCN(Cc3ccc(OC)c(OC)c3)CC2)cc1	Anthrax LF inh2 42.5, BoNT F protease inconclusive | BoNTA LC inh 1 inactive | BoNTF LC inh 1 inactive | LF protease CP1 inactive
